{"source": "PubChem BioAssay AID720518", "about": "(National Center for Advancing Translational Sciences (NCATS), 2013)", "note": "Inconclusive results are not listed. Unmarked numbers belong to inactive results. Calls follow the shape of the full dose curve.", "data": [{"test": "qHTS for Inhibitors of Cell Surface uPA Generation: Wild-type Protective Antigen (WT-PrAg) Counterscreen for Cherry-picked Compounds; also: 0% is about no effect", "details": "cells, WT protective antigen toxicity counterscreen; series mostly up to 115 µM; activity (protection): at the top concentration", "units": {"activity (protection)": "%"}, "values": [{"smiles": "O=C(Nc1ccc(Cl)cn1)C1CCCN(c2ncnc3c2nc2n3CCCCC2)C1", "note": "(configuration not stated)", "activity (protection)": -2.43}, {"smiles": "COc1ccccc1NS(=O)(=O)c1cc(NC(=O)CCc2nc3ccccc3c(=O)[nH]2)ccc1C", "activity (protection)": -1.11}, {"smiles": "NC(=O)CC(NC(=O)Cc1cccc2ccccc12)c1ccc(N2CCN(c3ccccc3)CC2)c([N+](=O)[O-])c1", "note": "(configuration not stated)", "activity (protection)": 0.0175}, {"smiles": "O=C(Nn1cnnc1)c1ccc(Cl)cc1", "activity (protection)": 0.243}, {"smiles": "CC(C)Cn1cnc2c1c(=O)[nH]c(=O)n2Cc1ccccc1", "activity (protection)": 0.91}, {"smiles": "COc1ccc(C(=O)CC(=O)C(=O)Nc2ccccc2)cc1", "activity (protection)": -2.05}, {"smiles": "COCCNS(=O)(=O)c1cc(OC)c(C)cc1C", "activity (protection)": 1.58}, {"smiles": "CCOC(=O)c1ccc(N=Cc2c(O)n(-c3ccc(OC)cc3)c(=S)[nH]c2=O)cc1", "activity (protection)": 0.91}, {"smiles": "COc1ccccc1-c1ccc(SCC(=O)NCCc2ccccc2)nn1", "activity (protection)": -1.14}, {"smiles": "COc1ccc([C@@H]2[C@@H]3C(=O)N(C(C)(C)C)C(=O)[C@@H]3[C@]3(C)C(=O)N(c4cccc(Cl)c4)C(=O)N23)cc1", "activity (protection)": 2.55}, {"smiles": "COc1ccc(NC(=O)CN2C(=O)CSc3ncccc32)cc1", "activity (protection)": 1.25}, {"smiles": "Cc1cccc(-c2nc(CS(=O)CC(=O)NCc3cccs3)c(C)o2)c1", "note": "(configuration not stated)", "activity (protection)": -1.45}, {"smiles": "COc1ccc(-n2nnnc2SCC(=O)Nc2nnc(C)s2)cc1", "activity (protection)": -0.427}, {"smiles": "CC(C)CN(C(=O)CN1CCC(C)CC1)c1c(N)n(CC(C)C)c(=O)[nH]c1=O", "activity (protection)": 0.779}, {"smiles": "CCC(NC(=O)Cc1c(C)c2c(cc(C)c3c(C)c(C)oc32)oc1=O)C(=O)O", "note": "(configuration not stated)", "activity (protection)": -2.27}, {"smiles": "Cc1ccc(C23CC4CC(CC(C(=O)NN)(C4)C2)C3)cc1", "activity (protection)": -1.5}, {"smiles": "COc1cccc(NC(=O)c2nnn(CC(=O)Nc3cc(C)cc(C)c3)c2N)c1", "activity (protection)": 1.77}, {"smiles": "CCCCN(CC(=O)NCc1ccc(F)cc1)C(=O)c1ccco1", "activity (protection)": 1.58}, {"smiles": "COCc1c(C(=O)Nc2nc(C)cs2)oc2ccccc12", "activity (protection)": -2.04}, {"smiles": "Cc1nc2ncccn2c1-c1csc(Nc2ccc(S(N)(=O)=O)cc2)n1", "activity (protection)": -1.41}, {"smiles": "CC1=C(C(=O)OCc2ccccc2)C(c2cccc([N+](=O)[O-])c2)NC(=O)N1", "note": "(configuration not stated)", "activity (protection)": -1.14}, {"smiles": "O=C1[C@H]2[C@@H](c3ccc(F)cc3)N3C(=O)N(c4cccc(F)c4)C(=O)[C@@]3(Cc3ccc(Cl)cc3)[C@H]2C(=O)N1C1CCCCC1", "activity (protection)": 11.7}]}]}
